An excerpt weighted towards active compounds, which were near 11% of everything screened.
NS1 inh = blocks influenza NS1 protein function | 270,000 tested, 0.4% active | Potency, µM (series often up to 46.1 µM), for the others: top-dose activity, positive = more growth; calls by dose curve; further: actives are rising curves; nearly all actives have a fitted effect of over 50% in size
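In this qHTS, NS1 from influenza A is expressed in budding yeast, where it slows growth. Cells are switched from glucose to 2% galactose medium (pH 6.0, -URA), treated with compound, and growth recovery is read at OD600.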
Pf growth 48h = inhibits P. falciparum growth in the first generation, 48 h; P. falciparum luciferase growth in erythrocytes, 48 h; Potency, µM (highest dose often 28.7 µM), without a hit: top-dose activity change, negative = inhibition, most hits filed as inhibitors; 310,000 tested, 5.9% active; further: on the % scale 0 is the no-effect control and ±100 the full control effect
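Compounds are pin-transferred into medium, infected erythrocytes (2% hematocrit, 0.1% parasitemia final) are added, and plates sit one parasite generation at 37 C in 5% CO2. Detection reagent is then added and luminescence measured.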
Sm TGR inh = inhibitors of Schistosoma mansoni thioredoxin glutathione reductase | Q962Y6 | purified TGR, DTNB reduction, TNB absorbance 405 nm | Potency, µM (titrated, usually from 114 µM), for inactives: at the top dose activity change, negative = inhibition, most hits filed as inhibitors | 360,000 tested, 3% active | AID 485364; further: on the % scale 0 is the no-effect control and ±100 the full control effect; nearly all actives have a fitted effect of over 60% in size
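Kinetic colorimetric format: TGR-catalysed, NADPH-driven DTNB reduction monitored via TNB absorbance. Enzyme dispensed at 20 nM; compound exposure 15 min at room temperature before reaction start.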
Pf growth 96h = P. falciparum growth inhibition at 96 hour, primary screen for plastid delayed-death inhibitors. Potency, µM (top dose mostly 28.7 µM), for inactives: at the highest dose activity change, negative = inhibition, most hits filed as inhibitors. 320,000 tested, 6.9% active. P. falciparum luciferase reporter growth, 96 h. AID 504834; further: on the % scale 0 is the no-effect control and ±100 the full control effect
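Erythrocytes infected with luciferase-expressing P. falciparum were dispensed at 2% hematocrit and 0.05% parasitemia (final), then incubated with compounds 96 hours at 37 C in 5% CO2. Luminescence after detection reagent addition reported growth.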
AMA1-RON2 inh = inhibitors of Plasmodium falciparum AMA1-RON2 interaction; AlphaScreen AMA1-biotinylated RON2 peptide binding; Potency, µM (top dose mostly 58.2 µM), without a hit: at the top dose activity change, negative = inhibition, usual class: inhibitors; 360,000 tested, 0.2% active;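 further: 0% = vehicle wells and -100% = peptide control; nearly all actives have a fitted effect of over 45% in size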
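AMA1 (3D7) with his tag at 25 nM final met compounds first, then biotinylated RON2 peptide at 25 nM; detection used donor plus acceptor beads, 10 µg/mL apiece, read by AlphaScreen after 30 min at room temperature.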
* marks the source's active call; other numbers are inactive results; ? = inconclusive; . = no result shown; ! = not confirmed by another sample; [ ] = dose if it differs, or a comment. Unless noted, the call rests on the fitted dose curve; in most records, active means well fitted curve in the direction sought with a large enough effect; inconclusive means small, poorly fitted or top-dose-only effect, or another doubt; inactive means no such curve, though single readings can be large; an effect the other way counts as inactive or inconclusive. Potency means the concentration at half of the fitted maximal effect.

SMILES	NS1 inh	Pf growth 48h	Sm TGR inh	Pf growth 96h	AMA1-RON2 inh
Cc1ccc(NC(=O)CSc2nnc(-c3cc4occc4n3C)n2-c2ccccc2C)cc1F	.	.	3%	.	.
COc1ccc(NCc2cc3cc4c(cc3n(CC(=O)Nc3cc(C)cc(C)c3)c2=O)OCO4)cc1	.	.	-2%	.	.
CCC1=C(OC(=O)N(CC)CC)N2C(=O)OC(=NCC(=O)OC)[C@]2(C)[C@H]2C1=CC[C@H]1C(=O)N(CC)C(=O)[C@H]12	0%	31%	-5%	36%	15%
Cn1c2ccccc2c2cc(C(=O)OCC(=O)N3CC(=O)Nc4ccccc43)sc21	-37%	4.1µM*	0%	2%	-9%
CC(C)c1ccc(S(=O)(=O)N2CCN(C(=O)CCNC(=O)Nc3ccccc3)CC2)cc1	.	12µM*	-8%	?	1%
COC(=O)[C@@]12CCCCN1[C@H](c1ccc(-c3cccc(Cl)c3)c(OC)c1)[C@@H]1C(=O)N(C)C(=O)[C@@H]12	.	9.3µM*	4%	7.4µM*	-22%
N[C@@H](Cc1c[nH]c2ccccc12)C(=O)O	20%	9%	14µM*	?	.
COc1cccc(C(=O)N2c3ccccc3Sc3ccccc32)c1	-15%	10µM*	2%	102%	-21%
CSc1nc(SCC(=O)NCc2ccco2)c2c3c(sc2n1)COC(C)(C)C3	3%	?	-18%	-1%	-2%
COc1ccc2c(=O)c3c(=O)n(Cc4ccco4)c(C(C)C)nc3oc2c1	-4%	-11%	-19%	?	-9%
Cc1ccc2oc(C(=O)N(Cc3ccc(N(C)C)cc3)C3CCS(=O)(=O)C3)c(C)c2c1 (stereo not given)	-15%	?	-14%	4.7µM*	28µM*
COc1ccc2c(c1)C(NC(=O)C(F)(F)F)CC2=O (stereo not given)	1%	23%	-1%	11%	4%
Cc1cc(Cl)ccc1OCC(=O)Nc1ccccc1CO	-39%	13µM*	5%	26%	6%
CCCCCCC(=O)Nc1nc(C)c(-c2csc(Nc3cc(OC)ccc3OC)n2)s1	13%	7.4µM*	5%	7.4µM*	9%
CN(C(=O)c1ccc2c(Cl)c3c(nc2c1)CCC3)c1ccccc1	-37%	96%	-13%	?	-1%
O=C(NC(=S)Nc1cccc(O)c1)c1ccco1	1%	84%	7.9µM*	146%	14%
Cc1cc(C(=O)N2CCc3c([nH]c4ccccc34)C2c2cccc(Cl)c2)nn1C (stereo not given)	4%	?	39%	12µM*	-17%
COc1ccc(OC)c(-c2nn(-c3ccccc3)cc2C(=O)NCC(c2ccco2)N2CCCC2)c1 (stereo not given)	.	9.3µM*	0%	?	-6%
COC(=O)C1=C(c2ccc(OCc3ccccc3)cc2)C[C@@H]2CC[C@H]1N2C(=O)NC1CCN(Cc2ccccc2)CC1	.	9.3µM*	4%	?	-26%
O=C1NC(=O)N(Cc2ccc(F)cc2)C(=O)/C1=C\c1ccc(N2CCCC2)cc1	-1%	8%	1.3µM*	1%	-22%
CC(C)(C)C(=O)Cn1ncc(Cl)c(Cl)c1=O	.	?	40µM*	?	13%
CCCN(CCC)CCCNC(=O)c1cc2c(-c3ccc(OC)c(OC)c3)nn(C)c2s1	1%	2.1µM*	-20%	1%	-1%
COc1ccc2c(=O)c3c(=O)n(Cc4ccco4)c(-c4ccc(C)cc4)nc3oc2c1	-99%	?	32µM*	14%	-19%
COc1ccccc1CCC(=O)N1CCN(S(=O)(=O)c2cc(C(F)(F)F)ccc2Cl)CC1	.	?	2%	3.7µM*	-7%
CCOc1cc(CNc2ccc(N3CCN(C(C)=O)CC3)cc2)cc(Br)c1OC	-8%	?	-20%	?	?
SMILES	NS1 inh	Pf growth 48h	Sm TGR inh	Pf growth 96h	AMA1-RON2 inh
Cc1cc(N)n(Cc2cccs2)n1	7%	0%	0%	17%	2%
COc1cc2c(cc1NC(=O)C(C)N1CCN(S(=O)(=O)c3ccc(C)c(C)c3)CC1)oc1ccccc12 (stereo not given)	-5%	.	0%	3.3µM*	0%
COc1ccc(OC)c(NC(=O)CCc2c(C)nn(-c3ccc(N4CCCC4)nn3)c2C)c1	.	.	-4%	.	.
CC1CCCCN1C(=O)CCS(=O)(=O)c1cc2c(cc1Cl)NC(=O)CO2 (stereo not given)	4%	-16%	0%	24%	-6%
O=C(NC(=S)Nc1ccc2c(c1)OCCO2)c1ccco1	0%	0%	16µM*	179%	-9%
Cc1ccc2nc(NS(=O)(=O)c3cn(C)nc3C)sc2c1	10%	?	4%	35%	-4%
CN(CC(=O)Nc1cccc(F)c1)C(=O)c1cc(-c2cccs2)nn1-c1ccccc1	.	-2%	-14%	7%	-20%
CC(C)c1ccc(CN(C(=O)c2ccco2)C2CCS(=O)(=O)C2)cc1 (stereo not given)	2%	-12%	5%	?	7%
CSCCC(NC(=O)CCC(=O)OCC(=O)[C@@]1(O)CCC2[C@@H]3CCC4=CC(=O)C=C[C@]4(C)C3[C@@H](O)C[C@@]21C)C(=O)O (stereo not given in full)	2%	5.2µM*	7%	?	0%
O=C(Cn1c(NCCCO)nc2ccccc21)c1ccc(Cl)cc1Cl	2%	1.7µM*	1%	9.3µM*	0%
COc1ccc(NC(=O)CN(C)C(=O)c2sc3cc(Cl)ccc3c2Cl)cc1	.	?	?	-1%	1%
CN1CCC(N(C)S(=O)(=O)c2ccc(NC(=O)c3ccc(S(=O)(=O)N(C)C)cc3)cc2)CC1	.	.	.	.	-2%
O=C(c1cccs1)N1CCN(c2ccc(F)cc2)CC1	-2%	2%	-34%	.	16%
Cn1c(=O)[nH]c(=O)c2c1nc(CN1CCN(c3ccc(F)cc3)CC1)n2CCc1ccccc1	-1%	?	5%	10µM*	5%
O=C(c1ccco1)N1CCN(C(c2ccc(F)cc2)c2nnnn2Cc2cccs2)CC1 (stereo not given)	-7%	?	?	0.93µM*	6%
Brc1ccc2c(c1)C(OC1CN3CCC1CC3)c1ccccc1CS2 (stereo not given)	6%	?	89µM*	10µM*	-3%
CCOc1cc(N2CCOCC2)c(OCC)cc1NC(C)C(=O)N1CCC(C)CC1 (stereo not given)	-2%	10µM*	-14%	?	-17%
Cc1ccc(C2=CC(C)(c3ccc(C)cc3)Nc3nc(C(F)(F)F)nn32)cc1 (stereo not given)	1%	?	0%	?	-7%
COc1ccc(C(=O)N/C(=C/c2ccco2)C(=O)N2CCCCCC2)cc1	19%	-16%	45µM*	-52%	22%
COc1ccc(-n2cc(CNCCc3ncc(C)[nH]3)c(-c3ccccc3Cl)n2)cc1	7%	-12%	?	?	35%

Screening results (PubChem)
